# Experimental data reported in PubChem BioAssay (Tox21).
# Unmarked numbers belong to inactive results. Results filed as inconclusive are left out. Entries that show only a call come without a potency. Active and inactive are the calls of the source. Unless noted, calls follow the shape of the dose curve; as a rule, active = well fitted curve in the direction sought with a large enough effect in the repeat runs; inconclusive = weak or mixed curves; inactive = no such curve, though single readings can be large; an effect the other way counts as inactive or inconclusive.
# What was measured:
# [1] = qHTS assay to identify small molecule agonists of H2AX (AID 1224845; active = well fitted activation curve with a large enough effect in the signal ratio in the repeat runs, not every such curve was filed as active; the % refers to the signal ratio)
# How it was run: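 Wild-type CHO-K1 cells, plated overnight, exposed 3hr at 37C to 15 concentrations (0.76% DMSO final). Lysed, then HTRF anti-pH2AX (S139) cryptate and anti-H2AX-d2 antibodies, 24 hr room temperature; 665/620 nm emission read.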
# [2] = qHTS assay to identify small molecule agonists of the hypoxia (HIF-1) signaling pathway (AID 1224846; active = well fitted activation curve with a large enough effect in the signal ratio in the repeat runs, not every such curve was filed as active; the % refers to the signal ratio)
# How it was run: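 HRE-bla ME-180 beta-lactamase reporter cells in medium with 0.5% dialyzed FBS, pre-incubated 5 h then exposed to compounds 17 h at 37C, 5% CO2; reporter induction read with CCF4-AM FRET substrate.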
# [3] = qHTS assay to identify small molecule agonists of H2AX - cell viability counter screen (AID 1224847; calls by dose curve; also: nearly all actives have a fitted effect of over 30% in size; also: potency is read from the fitted curve at half-maximal effect; as to activity change, negative = cytotoxicity: top concentration of the series differs between compounds)
# How it was run: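 Viability of CHO-K1 (wild type) cells after 3 hr compound exposure was measured by CellTiter-Glo luminescence.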
# [4] = qHTS assay to identify small molecule antagonists of the estrogen related receptor (ERR) signaling pathway from Tox21 library (AID 1224848); also: nearly all actives have a fitted effect of over 50% in size; also: potency is read from the fitted curve at half-maximal effect
# How it was run: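 Luminescent reporter read-out (ONE-Glo) from NTP's ERR cell line after 18 h treatment at 37 C with DMSO-dissolved Tox21 compounds; cells pre-plated 6 h beforehand at 2,000 per well.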
# [5] = qHTS assay to identify small molecule agonists of the estrogen related receptor (ERR) signaling pathway from Tox21 library (AID 1224849; calls by dose curve; also: nearly all actives have a fitted effect of over 15% in size); details: ERR reporter cell line, ONE-Glo luciferase, 18 h; at 92.4 µM (top of the series) unless noted
# How it was run: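 ERR reporter cells (NTP line) pre-incubated 6 hours at 37 C, then exposed to compounds for 18 hours at 37 C. ONE-Glo luciferase luminescence was read after 30 minutes at room temperature.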
# [6] = qHTS RealTime-Glo MT Cell Viability Assay in HepG2 cells - 24 hour (AID 1224867); also: nearly all actives have a fitted effect of over 50% in size; also: potency is read from the fitted curve at half-maximal effect
# How it was run: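 Luminescence read-out: viable HepG2 cells reduce a prosubstrate to a NanoLuc substrate, giving a signal proportional to live cell number. Reads taken at 0, 8, 16, 24, 32 and 40 h of compound exposure at 37 C.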
# [7] = qHTS RealTime-Glo MT Cell Viability Assay in HEK293 cells - 32 hour (AID 1224868); also: nearly all actives have a fitted effect of over 50% in size; also: potency is read from the fitted curve at half-maximal effect; as to activity change, negative = cytotoxic: top concentration of the series differs between compounds
# How it was run: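 Nonlytic real-time viability readout: viable cells convert prosubstrate to NanoLuc substrate, giving luminescence proportional to live cell number. HEK293, 600 cells/well, compound added after 5 h, continuous culture at 37 C.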
# [8] = A CellTox Green Cytotoxicity Assay to monitor cytotoxicity in HEK293 cells - 0 hour (AID 1224869); also: nearly all actives have a fitted effect of over 50% in size
# How it was run: (§1)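 HEK293 cells, 600/well, were preincubated 5 hours and then exposed to compounds at 37 C for up to 40 hours. A cell-impermeant cyanine dye staining dead-cell DNA was read by fluorescence at 0, 8, 16, 24, 32 and 40 h time points.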
# [9] = qHTS RealTime-Glo MT Cell Viability Assay in HepG2 cells - 40 hour (AID 1224870); also: nearly all actives have a fitted effect of over 50% in size
# How it was run: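 HepG2 cells (600/well) mixed with RealTime-Glo MT reagent, settled 5 h at 37 C/5% CO2 before compound addition. Nonlytic NanoLuc luminescence from viable-cell prosubstrate reduction read repeatedly during 40 h treatment at 37 C.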
# [10] = A CellTox Green Cytotoxicity Assay to monitor cytotoxicity in HEK293 cells - 40 hour (AID 1224871); also: nearly all actives have a fitted effect of over 45% in size
# How it was run: as §1
smiles,measurement,setting,value
CCN(CC)c1cccc(C)c1,Potency,[1],inactive
same,outcome,[2],inactive
same,Potency,[3],inactive
same,Potency,[4],inactive
same,"activity change, positive = activation",[5],9.53%
same,Potency,[6],inactive
same,Potency,[7],inactive
same,Potency,[8],inactive
same,Potency,[9],inactive
same,Potency,[10],inactive
C=CC(=C)CC/C=C(\C)CCC=C(C)C,activation (H2AX phosphorylation),[1],-0.467% [at 31.6 µM]
same,activation,[2],-0.763% [at 15.8 µM]
same,"activity change, negative = cytotoxicity",[3],2.41% [at 31.6 µM]
same,"activity, negative = inhibition",[4],-7.19% [at 19 µM]
same,"activity change, positive = activation",[5],-3.55% [at 19 µM]
same,"activity change, negative = cytotoxicity",[6],0.599% [at 15.8 µM]
same,"activity change, negative = cytotoxic",[7],-12.8% [at 15.8 µM]
same,cytotoxicity,[8],0.448% [at 15.8 µM]
same,"activity change, negative = cytotoxic",[9],-6.2% [at 15.8 µM]
same,cytotoxicity increase,[10],4.27% [at 15.8 µM]
CN1CN(C)CN(C)C1,Potency,[1],inactive
same,outcome,[2],inactive
same,Potency,[3],inactive
same,Potency,[4],inactive
same,"activity change, positive = activation",[5],7.33%
same,Potency,[6],inactive
same,Potency,[7],inactive
same,Potency,[8],inactive
same,Potency,[9],inactive
CC[N+](CC)(CC)Cc1ccccc1,Potency,[1],inactive
same,outcome,[2],inactive
same,Potency,[3],inactive
same,Potency,[4],inactive
same,"activity change, positive = activation",[5],-4.7%
same,Potency,[6],inactive
same,Potency,[7],inactive
same,Potency,[8],inactive
same,Potency,[9],inactive
same,Potency,[10],inactive
NCCCCCCNCCCCCCN,Potency,[1],inactive
same,outcome,[2],inactive
same,Potency,[3],inactive
same,Potency,[4],inactive
same,"activity change, positive = activation",[5],-13.7%
same,Potency,[6],inactive
same,Potency,[7],inactive
same,Potency,[8],inactive
same,Potency,[9],inactive
same,Potency,[10],inactive
COc1ccccc1OCCNCC(O)COc1cccc2[nH]c3ccccc3c12 (configuration not stated),Potency,[1],inactive
same,outcome,[2],inactive
same,Potency,[3],49.2 µM (active)
same,Potency,[4],26.6 µM (active)
same,"activity change, positive = activation",[5],-52.7% [at 42.5 µM]
same,Potency,[6],21.3 µM (active)
same,Potency,[7],16.9 µM (active)
same,Potency,[8],inactive
C(=C/c1ccccc1)/c1ccccc1,Potency,[1],inactive
same,outcome,[2],inactive
same,Potency,[3],inactive
same,Potency,[4],inactive
same,"activity change, positive = activation",[5],2.16%
same,Potency,[6],inactive
same,Potency,[7],inactive
same,Potency,[8],inactive
CCCCCCCOC(=O)c1ccccc1C(=O)OCCCCCCC,Potency,[1],inactive
same,outcome,[2],inactive
same,Potency,[3],inactive
same,Potency,[4],inactive
same,"activity change, positive = activation",[5],1.61%
same,Potency,[6],inactive
same,Potency,[7],inactive
same,Potency,[8],inactive
same,Potency,[9],inactive
CC1(C)COCN1,Potency,[1],inactive
same,outcome,[2],inactive
same,Potency,[3],inactive
same,Potency,[4],inactive
same,"activity change, positive = activation",[5],5.19%
same,Potency,[6],inactive
same,Potency,[7],inactive
C[Si](C)(C)Cl,Potency,[1],inactive
same,outcome,[2],inactive
same,Potency,[3],inactive
same,Potency,[4],inactive
same,"activity change, positive = activation",[5],0.496%
same,Potency,[6],inactive
same,Potency,[7],inactive
same,Potency,[8],inactive
same,Potency,[9],inactive
same,Potency,[10],inactive
CCCCCCCCCCCCCCCC,Potency,[1],inactive
same,outcome,[2],inactive
same,Potency,[3],inactive
same,Potency,[4],inactive
same,"activity change, positive = activation",[5],3.33%
same,Potency,[6],inactive
same,Potency,[7],inactive
same,Potency,[8],inactive
same,Potency,[9],inactive
same,Potency,[10],inactive
c1cc[nH]c1,Potency,[1],inactive
same,outcome,[2],inactive
same,Potency,[3],inactive
same,Potency,[4],inactive
same,"activity change, positive = activation",[5],-5.69%
same,Potency,[6],inactive
same,Potency,[7],inactive
same,Potency,[8],inactive
same,Potency,[9],inactive
same,Potency,[10],inactive
CCCC(=O)OCC(COC(=O)CCC)OC(=O)CCC,Potency,[1],inactive
same,outcome,[2],inactive
same,Potency,[3],inactive
same,Potency,[4],inactive
same,"activity change, positive = activation",[5],-2.08%
same,Potency,[6],inactive
same,Potency,[7],inactive
same,Potency,[8],inactive
same,Potency,[9],inactive
same,Potency,[10],inactive
O=c1cccc[nH]1,Potency,[1],inactive
same,outcome,[2],inactive
same,Potency,[3],inactive
same,Potency,[4],inactive
same,"activity change, positive = activation",[5],0.143%
same,Potency,[6],inactive
same,Potency,[7],inactive
same,Potency,[8],inactive
same,Potency,[9],inactive
same,Potency,[10],inactive
CCc1c(Br)c(Br)c(Br)c(Br)c1Br,Potency,[1],inactive
same,outcome,[2],inactive
same,Potency,[3],inactive
same,Potency,[4],inactive
same,"activity change, positive = activation",[5],-5.33%
same,Potency,[6],inactive
same,Potency,[7],inactive
same,Potency,[8],inactive
same,Potency,[9],inactive
same,Potency,[10],inactive
CCC1CCCCC1,Potency,[1],inactive
same,outcome,[2],inactive
same,Potency,[3],inactive
same,Potency,[4],inactive
same,"activity change, positive = activation",[5],11.4%
same,Potency,[6],inactive
same,Potency,[7],inactive
same,Potency,[8],inactive
same,Potency,[9],inactive
same,Potency,[10],inactive
CO[Si](CCCNCCNCCN)(OC)OC,Potency,[1],inactive
same,outcome,[2],inactive
same,Potency,[3],inactive
same,Potency,[4],inactive
same,"activity change, positive = activation",[5],2.38%
same,Potency,[6],inactive
same,Potency,[7],inactive
same,Potency,[8],inactive
same,Potency,[9],inactive
same,Potency,[10],inactive
CCCCCCCCCCc1ccccc1,Potency,[1],inactive
same,outcome,[2],inactive
same,Potency,[3],inactive
same,Potency,[4],inactive
same,"activity change, positive = activation",[5],0.758%
same,Potency,[6],inactive
same,Potency,[7],inactive
same,Potency,[8],inactive
same,Potency,[9],inactive
same,Potency,[10],inactive
CCc1c(C(=O)O)c(=O)cnn1-c1ccc(Cl)cc1,Potency,[1],inactive
same,outcome,[2],inactive
same,Potency,[3],inactive
same,Potency,[4],inactive
same,"activity change, positive = activation",[5],3.84%
same,Potency,[6],inactive
same,Potency,[7],inactive
same,Potency,[8],inactive
same,Potency,[9],inactive
CC(C)CCOCCC(C)C,Potency,[1],inactive
same,outcome,[2],inactive
same,Potency,[3],inactive
same,Potency,[4],inactive
same,"activity change, positive = activation",[5],-1.03%
same,Potency,[6],inactive
same,Potency,[7],inactive
same,Potency,[8],inactive
same,Potency,[9],inactive
CCOC(/C=C(\C)CCC=C(C)C)OCC,Potency,[1],inactive
same,outcome,[2],inactive
same,Potency,[3],inactive
same,Potency,[4],inactive
same,"activity change, positive = activation",[5],4.73%
same,Potency,[6],inactive
same,Potency,[7],inactive
same,Potency,[8],inactive
same,Potency,[9],inactive
CCCCCCCCCCCCCCCCCO,activation (H2AX phosphorylation),[1],-3.22% [at 31.6 µM]
same,activation,[2],-0.342% [at 15.8 µM]
same,"activity change, negative = cytotoxicity",[3],-0.549% [at 31.6 µM]
same,"activity, negative = inhibition",[4],-9.79% [at 19 µM]
same,"activity change, positive = activation",[5],-4.89% [at 19 µM]
same,"activity change, negative = cytotoxicity",[6],0.355% [at 15.8 µM]
same,"activity change, negative = cytotoxic",[7],6.41% [at 15.8 µM]
same,cytotoxicity,[8],-13.6% [at 15.8 µM]
same,"activity change, negative = cytotoxic",[9],-3.35% [at 15.8 µM]
same,cytotoxicity increase,[10],-18.9% [at 15.8 µM]
CCOC(OCC)C(=O)c1ccccc1,Potency,[1],inactive
same,outcome,[2],inactive
same,Potency,[3],inactive
same,Potency,[4],inactive
same,"activity change, positive = activation",[5],1.64%
same,Potency,[6],inactive
same,Potency,[7],inactive
same,Potency,[8],inactive
same,Potency,[9],inactive
same,Potency,[10],inactive
COc1ccc2sc(C(=O)Nc3nnn[nH]3)c(OC(C)C)c2c1,Potency,[1],inactive
same,outcome,[2],inactive
same,Potency,[3],inactive
same,Potency,[4],24.2 µM (active)
same,"activity change, positive = activation",[5],-42.5%
same,Potency,[6],inactive
same,Potency,[7],27.4 µM (active)
same,Potency,[8],inactive
same,Potency,[9],inactive
